Screens (PubChem BioAssay)
SNCA expr inh: reduces expression of the alpha-synuclein gene | HEK-293 SNCA-luciferase knock-in, luminescence, 24 h | Potency, µM (highest dose often 57.2 µM), for inactives: at the top dose activity change, negative = inhibition, usual class: inhibitors | 0.17% of 140,000 active | AID 1671194;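 also: plate controls were DMSO cells for no effect and cell-free wells for full effect; nearly all actives have a fitted effect of over 45% in size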
Luciferase inh: inhibitors of firefly (Photinus pyralis) luciferase | P08659 | purified P. pyralis luciferase, luminescence, biochemical | Potency, µM (series often up to 115 µM), actives largely listed as inhibitors | 2.5% of 76,000 active | AID 1347043; also: nearly all actives have a fitted effect of over 65% in size
Target sequence (P08659 whole entry, looked up): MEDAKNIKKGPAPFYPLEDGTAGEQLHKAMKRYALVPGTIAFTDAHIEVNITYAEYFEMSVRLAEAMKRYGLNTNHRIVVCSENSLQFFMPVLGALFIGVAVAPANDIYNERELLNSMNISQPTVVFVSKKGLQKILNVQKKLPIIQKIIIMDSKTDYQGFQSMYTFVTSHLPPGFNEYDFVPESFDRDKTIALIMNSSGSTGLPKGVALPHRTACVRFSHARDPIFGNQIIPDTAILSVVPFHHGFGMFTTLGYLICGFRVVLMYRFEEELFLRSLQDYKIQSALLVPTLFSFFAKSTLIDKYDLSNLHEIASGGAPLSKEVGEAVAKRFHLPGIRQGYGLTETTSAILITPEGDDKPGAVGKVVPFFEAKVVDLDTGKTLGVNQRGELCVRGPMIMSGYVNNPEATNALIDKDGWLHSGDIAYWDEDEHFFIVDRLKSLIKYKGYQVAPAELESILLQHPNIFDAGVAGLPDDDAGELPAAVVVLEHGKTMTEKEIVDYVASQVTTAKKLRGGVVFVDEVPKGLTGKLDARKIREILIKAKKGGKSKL
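Purified P. pyralis luciferase (10nM final) in 50mM Tris acetate pH 7.5, 10mM Mg acetate, 0.01% Tween-20, 0.05% BSA with 10uM D-luciferin and 10uM ATP. Compounds titrated qHTS. Luminescence imaged on CCD.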
hNpr1 antagonist: antagonists of human natriuretic peptide receptor Npr1; P16066; HEK293 hNpr1 GloSensor cGMP, ANP-stimulated luminescence; Potency, µM (series often up to 46.3 µM), for inactives: at the top dose activity change, negative = inhibition, actives largely listed as inhibitors; 1.6% of 76,000 active; AID 1347048; calls by dose curve; also: nearly all actives have a fitted effect of over 60% in size
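HEK293 cells stably expressing human Npr1 and cGMP GloSensor pGS-40F, loaded 2 h with 2% GloSensor reagent, given compound 30 min at room temperature. Luminescence read before and 20 min after 0.1 nM hNppA.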
NIH3T3 tox: kills NIH 3T3 cells; NIH 3T3 viability, CellTiter-Glo ATP luminescence, 48-72 h; Potency, µM (top dose mostly 96.7 µM), inactives show top-dose activity change, negative = cytotoxicity, most hits filed as inhibitors; 4.3% of 94,000 active; AID 1345082; also: nearly all actives have a fitted effect of over 55% in size
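NIH 3T3 cells at 400 cells/well received 23 nL of compound by pintool and were incubated 48 or 72 h at 37 °C. Viability was read as ATP-coupled CellTiter-Glo luminescence.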
HEK cytotox: cytotoxic compounds in HEK 293 cells. 6.6% of 94,000 active. Potency, µM (top dose mostly 115 µM), for inactives: at the highest dose activity change, negative = cytotoxicity, usual class: inhibitors. HEK 293 viability, ATP luminescence (CellTiter-Glo), 48-72 h; also: nearly all actives have a fitted effect of over 60% in size
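Cells seeded first (HEK 293, 250 cells/well), then compound added by pintool. Incubation ran 48 or 72 hr at 37 degree Celsius. CellTiter-Glo was added and luminescence imaged after 10 min at room temperature.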
HEK293 viab: cell viability loss counter-screen. AID 1671193. 0.12% of 150,000 active. Potency, µM (titrated, usually from 57.1 µM), for the others: at the highest dose activity change, negative = cytotoxicity, usual class: cytotoxic. HEK-293-SNCA-luc viability, GF-AFC fluorescence, 24 h;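 also: 0% = DMSO-treated cells and -100% = medium-only wells without cells; nearly all actives have a fitted effect of over 30% in size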
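HEK-293-SNCA-luc cells (1500/well) plated 24 h, then exposed 24 h to a dilution series; GF-AFC added 30 min at 37C, fluorescence 405/540 nm; normalised to medium-only and DMSO wells, Hill fit.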
The depositor's hits bear a star; i = inactive; ? = inconclusive; · = not tested or not shown; [ ] = dose if it differs, or a comment. Most compounds without a hit are left out; they make up all but 7.4% or so of the library. Unless noted, calls follow the shape of the dose curve; as a rule, active = well fitted curve in the direction sought with a large enough effect; inconclusive = small, poorly fitted or top-dose-only effect, or another doubt; inactive = no such curve, though single readings can be large; an effect the other way counts as inactive or inconclusive. Unless noted, % is scaled to controls: 0 for no effect and ±100 for the full control effect; potency is read from the fitted curve at half-maximal effect.

SMILES	SNCA expr inh	Luciferase inh	hNpr1 antagonist	NIH3T3 tox	HEK cytotox	HEK293 viab
O=C(NCCNC(=O)c1cccc(-c2ccsc2)c1)c1ccc(Cl)nc1	?	·	·	-1%	-6%	4%[12.5 µM]
COc1ccc(-c2noc(-c3nc(-c4cc(OC)c(OC)c(OC)c4)no3)n2)cc1	-4%	i	8%	-14%	-3%	24%
F[C@@H]1CN(CC2CC2)C[C@@H]1OCc1nc2ccccc2o1	131%[87.6 µM]	35µM*	1%[70.6 µM]	-13%[174 µM]	-10%[230 µM]	2%[87.6 µM]
CN(C)c1ccc(C(=O)NC2CCCN(c3cc(-c4ccccc4)[nH]n3)C2)cc1 (stereo not given)	29%	28µM*	-14%	?	?	-26%
O=C(NC1CC1)[C@@H]1C[C@H](Oc2cccnc2)CN1C(=O)c1cc2ccccc2[nH]1	27%	·	·	-8%	i	2%
O=S(=O)(NCCc1noc(-c2ccccc2)n1)c1ccc(Cl)cc1	?	i	?	28µM*	40µM*	-12%
CC(C)COC(=O)N1C[C@@H](CO)[C@@H]2Oc3c(F)cccc3[C@@H]21	·	·	·	32µM*	?	·
O=C(NCCc1ccccc1)C1CCCN(Cc2cccc(-c3ccsc3)c2)C1 (stereo not given)	·	·	·	40µM*	?	·
Cc1ccsc1CN1CC(Oc2ccccc2C(=O)NCc2ccccc2)C1	?	·	·	40µM*	40µM*	?
COCCNc1ncccc1-c1noc([C@@H]2CCCN2Cc2ccccn2)n1	?	i	3%[70.6 µM]	?	22µM*	-26%[87.6 µM]
Cc1noc(C)c1[S+](=O)([O-])N1CCN(CCn2nc3n(c2=O)CCCC3)CC1	·	·	·	-4%	-21%	·
CCCCOc1ccc(-c2nc(C3CC(=O)N(C4CCCCC4)C3)no2)cc1 (stereo not given)	?	i	?	32µM*	45µM*	-7%
COc1cccc([S+](=O)([O-])N2CCCC2C(=O)N2CCC(N3CCCC3=O)CC2)c1 (stereo not given)	-10%	·	·	-24%	-14%	0%
COc1ccccc1-c1cnc(Nc2ccc(Cl)cn2)c2c1CCO2	35%[87.6 µM]	?	-23%[70.6 µM]	?	63µM*	8%[87.6 µM]
O=C([C@@H]1C[C@@H](O)[C@H](O)[C@@H]2NC(=S)N(c3ccc(F)cc3)[C@@H]21)N1CCCCC1	-3%[87.6 µM]	?	2%[70.6 µM]	-1%[138 µM]	-2%[172 µM]	-13%[87.6 µM]
CCCn1c(=O)sc2cc(NC(=O)c3ccccc3OCC)ccc21	-12%	·	·	·	·	19%
COCC(=O)NC1CCC12CCN(S(=O)(=O)c1ccccc1)CC2 (stereo not given)	0%	·	·	-20%	i	5%
O=C(c1ccc(Cl)cc1)N1CCC2(CC1)C(=O)NCN2Cc1ccc(Cl)cc1	0%	·	·	i	0%	2%
CCOc1ccc(C(=O)N2CCCN(c3cc(-c4ccc(OC)cc4)[nH]n3)CC2)cc1OCC	0%	i	-6%	-2%	?	-9%
Fc1ccc(-c2ccc3ncc(Nc4ncccn4)n3n2)cc1	22%[87.6 µM]	i	9%[70.6 µM]	?	-19%[172 µM]	7%[87.6 µM]
CN1CCN(c2ccc(-c3nccc4c(=O)cc(N(C)c5ccccc5)oc34)cn2)CC1	123%[87.6 µM]	?	-1%[70.6 µM]	?	?	-29%[87.6 µM]
CCc1nc2c(c(-c3ccc(Cl)cc3)n1)CN(Cc1ccc(OC)cc1)CC2	?	i	2%	35µM*	?	?
Cc1c(-c2ccccc2F)[nH]c2ccc(CNC(=O)CCc3cnccn3)cc12	49%	?	-4%	?	?	-4%
COc1ncc(-c2nccc3c(=O)cc(N4CCN(C)CC4)oc23)cn1	-1%[87.6 µM]	i	1%[70.6 µM]	89µM*	-13%[172 µM]	4%[87.6 µM]
Cc1ccc(-c2cnc([C@@H]3COCCN3Cc3ccncc3)[nH]2)cc1	?	i	4%[70.6 µM]	2%[174 µM]	-6%[172 µM]	1%[87.6 µM]
SMILES	SNCA expr inh	Luciferase inh	hNpr1 antagonist	NIH3T3 tox	HEK cytotox	HEK293 viab
COc1ccccc1C(=O)NC1CCN(Cc2cccc(-c3ccccc3OC)c2)CC1	-30%	·	·	?	45µM*	-19%
O=C(C1CN(c2ccccc2)C(=O)N1)N1CCN(Cc2ccccc2)CC1 (stereo not given)	24%	i	-4%	?	45µM*	-1%
Cc1cccc(-c2cccc(CN3CCC(N[S+](C)(=O)[O-])CC3)c2)c1	-8%	·	·	?	?	7%
Cc1ccccc1C(=O)NC1CCCN(c2cc(-c3ccc(F)cc3)[nH]n2)C1 (stereo not given)	33%	i	2%	?	?	-22%
O=C(c1ccncc1)N1CCN(Cc2ccccc2-c2ccccc2F)CC1	18%	·	·	?	?	3%[12.5 µM]
COc1ccccc1C(=O)N1CCC(C(=O)N2CCC(N3CCOC3=O)CC2)CC1	29%	·	·	-4%	-2%	3%
O=C1c2cnc(-c3ccccc3)nc2OCCN1c1cccc(C(F)(F)F)c1	64%[87.6 µM]	?	?	?	?	-6%[87.6 µM]
CC1=C[C@@H](CNS(=O)(=O)c2ccccc2)[C@H](C(C)C)C[C@H]1CC(=O)O	1%[87.6 µM]	i	5%[70.6 µM]	?	-5%[172 µM]	4%[87.6 µM]
COCCNC(=O)c1cn2cc(-c3cccnc3)sc2n1	50%	·	·	-22%	3%	-3%
COc1cccc(N2C(=O)NC(=NC3CCCCC3)C23CCCN(Cc2ccsc2)C3)c1 (stereo not given)	?	·	·	40µM*	?	?
CC(=O)NC1CCN(C(=O)c2ccc(-c3ncccc3C#N)cc2)CC1	31%	·	·	-28%	-23%	1%[12.5 µM]
COc1ccc(CC(=O)NC2CCCN(Cc3ccc(-c4cncnc4)cc3)C2)cc1 (stereo not given)	-20%	·	·	-29%	?	9%[12.5 µM]
FC(F)(F)c1cccc(Nc2nc3nonc3nc2Nc2ccc(Cl)cc2)c1	11µM*	·	·	·	·	?
O=C(C1CCCN([S+](=O)([O-])c2cccs2)C1)N1CCCC(c2nc3ncccc3[nH]2)C1 (stereo not given)	1%	·	·	?	89µM*	0%
CC(C)=CCCC1(C)/C=C/C(OC(=O)C=C(C)C)C(C)(O)/C=C/C(=O)/C(CO)=C\C1 (stereo not given)	·	·	·	·	·	13µM*
